Data reported in PubChem BioAssay (EPA / NIEHS).
The source made the active and inactive calls. How the source made its calls: active means hit-call score of the fitted dose curve at least 0.9, where 1 is the maximum; inactive means score below 0.9.

Biological target: Hepatocyte nuclear factor 6 (Homo sapiens) (UniProt Q9UBC0)
Test: ATG_HNF6_CIS: Attagene CIS-FACTORIAL HepG2 Assay for human Hepatocyte Nuclear Factor 6 (HNF6) (AID 2282952)
Details: HepG2 Attagene cis-factorial HNF6 reporter transcription; actives raise or lower the signal
Description: ATG_CIS is a cell-based, multiplexed-readout assay that uses HepG2, a human liver cell line, with measurements taken at 24 hours after chemical dosing in a 24-well plate.ATG_HNF6_CIS is one of 52 assay component(s) measured or calculated from the ATG_CIS assay. It is designed to make measurements of mRNA induction, a form of inducible reporter, as detected with fluorescence intensity signals by Reverse transcription polymerase chain reaction (RT-PCR) and Capillary electrophoresis technology.Data from the assay component ATG_HNF6_CIS was analyzed into 1 assay endpoint. This assay endpoint, ATG_HNF6_CIS, was analyzed with bidirectional fitting relative to DMSO as the negative control and baseline of activity. Using a type of inducible reporter, measures of mRNA for gain or loss-of-signal activity can be used to understand the reporter gene at the transcription factor-level as they relate to the gene ONECUT1. Furthermore, this assay endpoint can be referred to as a primary readout, because this assay has produced multiple assay endpoints where this one serves a reporter gene function. To generalize the intended target to other relatable targets, this assay endpoint is annotated to the dna binding intended target family, where the subfamily is homeobox protein.
Human liver HepG2 cells are transiently transfected with multiple reporter transcription units (MRTUs) in 6-well plates using FuGene 6 reagent (Roche; 3 ml FuGene/1 mg DNA). The MRTU constructs are regulated by a cis-regulating element (promoter). […] A major difference between the CIS and TRANS system is that in CIS activities of endogenous TFs are measured, whereas the TRANS assay evaluates changes in activities of exogenous, chimeric NR-Gal4 proteins. […] At the end of 24 hour incubation, total RNA was isolated using TriZol reagent (Invitrogen). The isolated RNA is then reverse-transcribed using oligo(dT) primer and Mo-MLV reverse transcriptase (Invitrogen) with DNAse I (Ambion) treatment for 30 min. The one-tenth of the produced cDNA was amplified by PCR using Taq DNA polymerase (Invitrogen) and two reporter sequence-specific primers. The PCR products were fluorescently labeled by primer extension with 6-arboxyfluorescein (6-FAM) 5'-labeled reporter sequence-specific primer (2 min at 95 C, 20 s at 68 C and 10 min at 72 C) and these products were digested with 5U of HpaI (New England Biolabs) for 2h at 37 C. The fragments were purified using Qiaquick PCR columns (Qiagen), analyzed on an ABI 3130xL genetic analyzer (Applied Biosystems) with peak positions identified by using a set of X-rhodamine (ROX)-labeled MapMarker1000 molecular weight standards (BioVentures). The raw capillary electrophoresis data was processed using Attagraph software (Attagene).

Hepatocyte nuclear factor 6 (Homo sapiens), sequence (Q9UBC0 whole entry, looked up): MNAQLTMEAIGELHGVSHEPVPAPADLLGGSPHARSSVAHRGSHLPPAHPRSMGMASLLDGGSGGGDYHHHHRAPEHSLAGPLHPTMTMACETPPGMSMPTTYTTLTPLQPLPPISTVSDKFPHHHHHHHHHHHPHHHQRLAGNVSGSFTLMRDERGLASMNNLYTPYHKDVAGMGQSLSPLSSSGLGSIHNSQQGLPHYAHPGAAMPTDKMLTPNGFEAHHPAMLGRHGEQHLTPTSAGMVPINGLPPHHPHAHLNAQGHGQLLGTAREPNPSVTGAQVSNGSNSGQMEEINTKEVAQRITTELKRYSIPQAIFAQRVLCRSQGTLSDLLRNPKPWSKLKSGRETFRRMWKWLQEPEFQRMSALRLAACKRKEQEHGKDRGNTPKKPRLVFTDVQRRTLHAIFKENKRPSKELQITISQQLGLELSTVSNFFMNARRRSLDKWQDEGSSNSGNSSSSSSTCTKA

| SMILES | outcome | AC50 |
| --- | --- | --- |
| OCCOCCOCCOCCO | inactive | – |
| CCCCCCC#CC(=O)OC | inactive | – |
| CCO[Si](CCCS)(OCC)OCC | inactive | – |
| COc1ccc(O)cc1 | inactive | – |
| CCCCCCCCC | inactive | – |
| CC(=O)Nc1ccc(CC(=O)O)cc1 | inactive | – |
| O=C(O)CCSCCC(=O)O | inactive | – |
| CC(=O)OCC=Cc1ccccc1 | inactive | – |
| CSc1nc(NC2CC2)nc(NC(C)(C)C)n1 | inactive | – |
| Clc1ccc(Cl)c(Cl)c1Cl | inactive | – |
| COC(=O)OC | inactive | – |
| C=CC[N+](C)(C)CC=C | inactive | – |
| O=Cc1ccc(F)cc1 | inactive | – |
| CC(C)c1cccc(O)c1 | inactive | – |
| CCC(O)CO (stereo not given) | inactive | – |
| CN(C)C(=N)N=C(N)N | inactive | – |
| CC(CCO)CCc1ccccc1 (stereo not given) | inactive | – |
| CC(C=O)Cc1ccc(C(C)C)cc1 (stereo not given) | inactive | – |
| COc1ccnc(CS(=O)c2nc3cc(OC(F)F)ccc3[nH]2)c1OC (stereo not given) | inactive | – |
| C=CC(=O)OCCn1c(=O)n(CCOC(=O)C=C)c(=O)n(CCOC(=O)C=C)c1=O | inactive | – |

| SMILES | outcome | AC50 |
| --- | --- | --- |
| C=C(C)[C@@H]1CCC2=CC(=O)C[C@@H](C)[C@]2(C)C1 | inactive | – |
| CCCCC(CC)COC(=O)/C=C\C(=O)OCC(CC)CCCC (stereo not given) | – | 171 µM (active) |
| C=CC(C)(C)O | inactive | – |
| O=c1cc(-c2ccccc2)oc2cc(O)cc(O)c12 | inactive | – |
| O=S(=O)(O)c1cccc2c(S(=O)(=O)O)cccc12 | inactive | – |
| CC(C)(C)NC(N)=O | inactive | – |
| C=CC(=O)OCCOCCOCC | inactive | – |
| C[C@H]1C[C@@H]2[C@H]([C@@H](O)C[C@@]3(C)[C@H]2CC[C@]3(O)C(=O)CO)[C@@]2(C)C=CC(=O)C=C12 | inactive | – |
| C=C[Si](OCC)(OCC)OCC | inactive | – |
| O=C[C@H](O)[C@H](O)[C@H](O)CO | inactive | – |
| O=Cc1ccc(Cl)c([N+](=O)[O-])c1 | – | 134 µM (active) |
| CCN(CC)CCOC(=O)c1ccc(N)cc1 | inactive | – |
| CN(CCOc1ccc(CC2SC(=O)NC2=O)cc1)c1ccccn1 (stereo not given) | inactive | – |
| Cc1ncc([N+](=O)[O-])n1C | inactive | – |
| CC(=O)O[C@]1(C(C)=O)CC[C@H]2[C@@H]3C[C@H](C)C4=CC(=O)CC[C@]4(C)[C@H]3CC[C@@]21C | inactive | – |
| C[C@]12CC[C@H]3[C@@H](CCC4=CC(=O)CC[C@@]43C)[C@@H]1CC[C@@H]2C(=O)CO | inactive | – |
| O=C(O)CCCCC1CCSS1 (stereo not given) | inactive | – |
| CCCCCCCCCCCCN(CCCCCCCCCCCC)CCCCCCCCCCCC | inactive | – |
| CN(C)CCOCCN(C)C | inactive | – |
| CC1(C)[C@H]2CC[C@]1(C)[C@H](O)C2 | inactive | – |
